Compound activity deposited in PubChem BioAssay by The Scripps Research Institute Molecular Screening Center.
Compounds with a hit are over-represented: about 2.3% of the library has one in this group of screens.
MsrA act: activates bovine MsrA enzyme. purified bovine MsrA, absorbance read-out. activation, % at 10.6 µM. hit rate 0.3% among 360,000; in the data active = activation above about 7.5%
ZTA counter: blocks Epstein-Barr virus ZTA, an EBNA-1 counter-screen; inhibition, % at 11 µM; hit rate 0.15% among 320,000; P03206; ZTA-DNA binding, fluorescence polarization; in the data active = inhibition above about 33%
Target sequence (P03206 whole entry, looked up): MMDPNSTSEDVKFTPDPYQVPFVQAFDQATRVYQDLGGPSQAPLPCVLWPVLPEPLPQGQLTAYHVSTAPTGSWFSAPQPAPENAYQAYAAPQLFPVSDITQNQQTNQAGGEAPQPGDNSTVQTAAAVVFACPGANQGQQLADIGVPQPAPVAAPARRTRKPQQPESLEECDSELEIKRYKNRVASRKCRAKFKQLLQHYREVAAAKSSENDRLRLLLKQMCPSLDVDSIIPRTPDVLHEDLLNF
PP5 inh: PP5 (human) phosphatase inhibition. hit rate 0.18% among 320,000. purified PP5c, OMFP substrate fluorescence. inhibition, % at 6.7 µM. AID 1987. P53041;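 active = inhibition above the campaign's mean inhibition across all tested compounds plus 3 SD, cut at about 9.5% in these data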
MsrA inhibitor: bovine MsrA inhibition. purified bovine MsrA, absorbance read-out. inhibition, % at 15.5 µM. hit rate 0.75% among 360,000; in the data active = inhibition above about 4.5%
EBNA-1 inhibitor: blocks EBNA-1 binding to DNA; inhibition, % at 14.8 µM; EBNA-1 DNA binding, fluorescence polarization; AID 1950; hit rate 0.34% among 300,000; in the data active = inhibition above about 28%
PP1 counter: PP1-alpha (human) inhibition in PP5 counter-screen | P62136 | purified PP1alpha, OMFP fluorescence | inhibition, % at 6.7 µM | hit rate 0.9% among 320,000 | AID 2235;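 active = inhibition above the mean inhibition of all tested compounds plus 3 SD, computed separately for each screening campaign, cut at about 15% in these data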
Target sequence (P62136 whole entry, looked up): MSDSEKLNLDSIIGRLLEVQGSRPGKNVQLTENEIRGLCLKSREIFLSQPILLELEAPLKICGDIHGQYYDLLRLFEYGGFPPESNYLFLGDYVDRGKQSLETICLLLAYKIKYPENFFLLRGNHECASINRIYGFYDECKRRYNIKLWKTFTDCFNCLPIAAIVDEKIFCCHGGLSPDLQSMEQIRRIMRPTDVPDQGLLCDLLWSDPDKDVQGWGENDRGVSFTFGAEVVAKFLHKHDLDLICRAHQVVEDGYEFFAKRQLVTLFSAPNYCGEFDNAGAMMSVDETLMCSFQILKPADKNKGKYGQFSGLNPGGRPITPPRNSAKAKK
MsrA act confirm: bovine methionine sulfoxide reductase A activation confirmed | shares compounds with MsrA act | purified bovine MsrA, absorbance read-out | activation, % at 10.6 µM | hit rate 12% among 1,000 | AID 602270; in the data active = activation above about 4%;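 also: enzyme coupled to thioredoxin and thioredoxin reductase with NADPH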
Of the large screens only hits and unclear results are named; the others gave an inactive call (follow-up assays come after a bar, where shown); ! = not confirmed by another sample.

COc1cc(NC(=O)CSCc2ccccc2)c(C(=O)O)cc1OC	MsrA act 10.0 | MsrA act confirm inactive
CCc1ccccc1NC(=O)CCS(=O)(=O)c1ccc2c(c1)CCCN2C(C)=O	none
CC1CCN(CCCNC(=O)c2coc3nc4ccccc4nc23)CC1	MsrA act 9.0 | MsrA act confirm inactive
Clc1ccc(-c2csc(NCC3CCCO3)n2)cc1 (configuration not stated)	none (no result: MsrA act, ZTA counter, PP5 inh, EBNA-1 inhibitor, PP1 counter)
CC(C)c1ncc(C(O)c2cccc3ccccc23)n1C (configuration not stated)	MsrA act 13.4 | MsrA act confirm inactive
CC(C)C1C(=O)N(Cc2cn(CC3CCCCC3)nn2)CCS(=O)(=O)N1Cc1ccc(-c2ccc(F)nc2)cc1 (configuration not stated)	MsrA act 8.9 (no result: ZTA counter, PP5 inh, EBNA-1 inhibitor, PP1 counter) | MsrA act confirm inactive
COc1cc(Nc2ccc(C(=O)O)cc2[N+](=O)[O-])cc(OC)c1	MsrA act 9.7 | MsrA act confirm 8.1
Fc1ccc(NC(=S)Nc2ccccc2N2CCOCC2)cc1Cl	MsrA act 9.7 | MsrA act confirm inactive
CCN1CCN(C2=C(NS(=O)(=O)c3ccc(NC(C)=O)cc3)C(=O)c3ccccc3C2=O)CC1	MsrA act 8.9 | MsrA act confirm inactive
Cc1ccc2[nH]c(=O)c(CN(CC3COCCO3)C(=O)Nc3ccccc3F)cc2c1 (configuration not stated)	none
NC(=O)CN1C(=O)NC2(CCCc3sccc32)C1=O (configuration not stated)	none
O=C(NCSc1ccnc(SCNC(=O)c2ccccc2)n1)c1ccccc1	MsrA act 11.2 | MsrA act confirm inactive
COc1ccc2[nH]c(=O)c(CN(Cc3cccs3)S(=O)(=O)c3cccc4nsnc34)cc2c1	none
COc1cc2c(cc1O)C(CSC)Cc1cc3c(cc1N(C)CC2)OCO3 (configuration not stated)	none (no result: ZTA counter, PP5 inh, EBNA-1 inhibitor, PP1 counter)
COc1ccc(S(=O)(=O)NCc2ccc(C(=O)O)cc2)cc1	MsrA act 7.9 | MsrA act confirm inactive
CN(C(=O)c1cccc(NC(=O)Cc2cccc(NC(=O)C3CCN(C(=O)c4ccccc4)CC3)c2)c1)C1CC1	MsrA act 8.7 (no result: ZTA counter, PP5 inh, EBNA-1 inhibitor, PP1 counter) | MsrA act confirm inactive
O=C(c1cc(Cl)cc(Cl)c1)N1CCC2CC1c1cc(N3CCCCC3)ccc12 (configuration not stated)	none (no result: ZTA counter, PP5 inh, EBNA-1 inhibitor, PP1 counter)
O=C(COC(=O)c1cc(Cl)ccc1O)Nc1ccc2c(c1)OCCO2	none (no result: EBNA-1 inhibitor)
CCC(Oc1ccccc1C)C(=O)N1CCCN(C)CC1 (configuration not stated)	MsrA act 14 | MsrA act confirm inactive
Cc1occc1C(=O)NNC(=O)c1ccccc1Br	none
COc1ccc(C[C@H]2CN3C(=NC[C@@H]3Cc3ccc(O)cc3)N2CCNC(=O)c2ccc(C)c(Br)c2)cc1	none
CN(Cc1ccccc1)C(=S)NC(=O)c1ccccc1	none
COc1ccc(C(=O)NC(=O)COC(=O)C2CC2C)cc1 (configuration not stated)	MsrA act 8.0 (no result: ZTA counter, PP5 inh, EBNA-1 inhibitor, PP1 counter) | MsrA act confirm inactive
Cc1cc(Cl)cc2sc(=S)[nH]c12	MsrA act 8.2 (no result: ZTA counter, PP5 inh, EBNA-1 inhibitor, PP1 counter) | MsrA act confirm inactive
CC(=O)Nc1nnc(Cc2ccccc2)s1	MsrA act 8.6 | MsrA act confirm inactive
CC1CCCN(C(=O)COC(=O)/C=C/c2ccc(C(F)(F)F)cc2)C1 (configuration not stated)	MsrA act 8.7 (no result: EBNA-1 inhibitor) | MsrA act confirm inactive
COc1cc(OC)c(CN2CCCCCCC2)cc1Br	MsrA act 12.1 | MsrA act confirm inactive
O=C(C1CCCCC1)N1C[C@H](n2cc(C3CC3)nn2)[C@@H](O)C[C@@H]1c1ccccc1	none (no result: ZTA counter, PP5 inh, EBNA-1 inhibitor, PP1 counter)
Nn1c(SCC(=O)Nc2ccc(F)c(F)c2)nnc1C1CCCCC1	MsrA act 9.3 | MsrA act confirm inactive
CCN(CC)C(=O)COc1ccc2oc(-c3ccco3)cc(=O)c2c1	none
S=c1ncc2[nH]c(=S)[nH]c2[nH]1	MsrA act 7.9 (no result: ZTA counter, PP5 inh, MsrA inhibitor, EBNA-1 inhibitor, PP1 counter) | MsrA act confirm 6.2
CC(=O)c1sc(NC(=O)COc2ccc([N+](=O)[O-])cc2)nc1C	none
c1ccn(-c2ccc(N3CCOCC3)cc2)c1	MsrA act 10.3 | MsrA act confirm inactive
COC(=O)c1sccc1NC(=O)CSc1ccccc1NS(=O)(=O)c1ccccc1Cl	MsrA act 8.3 | MsrA act confirm inactive
COc1ccccc1C(=O)NCCC(=O)NCC1COc2ccccc2O1 (configuration not stated)	none (no result: EBNA-1 inhibitor)
Cc1ccc(S(=O)(=O)N(CC(=O)N/N=C/c2cccc(C)c2)c2cccc3cccnc23)cc1	none
COc1ccc2noc3c2c1C(=O)c1ccccc1-3	none
CC(=O)Nc1ccc(S(=O)(=O)NC2=C(N3CCN(Cc4ccccc4)CC3)C(=O)c3ccccc3C2=O)cc1	MsrA act 8.1! | MsrA act confirm inactive
Nc1nc2ccccc2n1/N=C/c1ccc([N+](=O)[O-])s1	MsrA act 8.0 | MsrA act confirm 7.8
C#CCOCCOCCOCCNc1nc(N2CCN(C(=O)[C@H]([C@@H](C)CC)n3cc(CCCN=C(N)N)nn3)CC2)nc(N2CCN(C(=O)[C@H]([C@@H](C)CC)n3cc(CCC(=O)O)nn3)CC2)n1	MsrA act 7.9 (no result: ZTA counter, PP5 inh, EBNA-1 inhibitor, PP1 counter) | MsrA act confirm inactive
O=C(Nc1ccc(N2CCOCC2)cc1)c1ccncc1	none
O=C(O)C1=NOC(CNC(=O)c2ccccc2Cl)C1 (configuration not stated)	MsrA act 11 | MsrA act confirm inactive
CCCc1nc2ccccc2c(C(=O)OC(C)C(=O)NCc2ccc3c(c2)OCO3)c1CC (configuration not stated)	none
O=C(NCCN1CCCC1)c1ccc(Cl)cc1	none
CS(=O)(=O)c1ccc(N)c(SSc2cc(S(C)(=O)=O)ccc2N)c1	MsrA act 14 | MsrA act confirm 9.8
Nc1ncnc2nc(SCc3ccccc3)[nH]c12	MsrA act 7.8 | MsrA act confirm inactive
COC(=O)c1ccc(Cn2cnc3c(cnn3-c3ccc(F)cc3)c2=O)o1	none
O=C1c2cccc3cc([N+](=O)[O-])cc(c23)C(=O)N1CCN1CCCC1	none (no result: ZTA counter, PP5 inh, EBNA-1 inhibitor, PP1 counter)
O=C1c2ccccc2S(=O)(=O)c2cc(C(=O)N(c3ccccn3)c3ccccn3)ccc21	MsrA act 8.0 | MsrA act confirm inactive
CCOC(=O)Cn1c(=O)c2c(nc3n2CCCCN3c2ccc(OCC)cc2)n(C)c1=O	MsrA act 8.0 | MsrA act confirm inactive
CN(C)C(CNC(=O)c1ccc(S(=O)(=O)Nc2ccccc2F)cc1)c1ccco1 (configuration not stated)	none (no result: EBNA-1 inhibitor)
O=c1[nH]c(=S)[nH]cc1Oc1ccc(Cl)cc1Cl	MsrA act 8.8 (no result: ZTA counter, PP5 inh, EBNA-1 inhibitor, PP1 counter) | MsrA act confirm 4.7
Cc1cc(CN(C)C(=O)c2ccc(OC3CCN(CCc4ccccc4)CC3)cc2)on1	MsrA act 11.1 | MsrA act confirm inactive
CSc1cccc(N2C(=O)C3CCCN3C2=S)c1 (configuration not stated)	MsrA act 8.1 | MsrA act confirm inactive
CCOc1ccc2ccccc2c1/C=N/NC(=O)c1ccncc1	none
O=C(NCCNC(=O)c1ccc(-c2ccc(Cl)c(Cl)c2)o1)c1cnccn1	MsrA act 10 | MsrA act confirm inactive
COc1cccc2c1OCC(CN1CCN(Cc3ccccc3)C(CCO)C1)=C2 (configuration not stated)	none
COc1ccc(C2C(C#N)=C(N)Oc3cc(N)ccc32)cc1 (configuration not stated)	none (no result: ZTA counter, PP5 inh, EBNA-1 inhibitor, PP1 counter)
O=c1c2ccccc2sn1-c1ccc(F)cc1	MsrA act 12.3 (no result: EBNA-1 inhibitor) | MsrA act confirm 8.3
